Data: PubChem BioAssay (NCATS)
Inconclusive results are not listed. The source made the active and inactive calls. Unless noted, the call rests on the fitted dose curve; in most records, active means well fitted curve in the direction sought with a large enough effect; inconclusive means small, poorly fitted or top-dose-only effect, or another doubt; inactive means no such curve, though single readings can be large; an effect the other way counts as inactive or inconclusive.

Columns and labels:
[1] = S16 Schwann cell viability assay (CellTiter-Glo assay) (AID 624031);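 further: cellular ATP luminescence as a viability measure; plate controls were DMSO-treated cells for no effect and cell-free wells for full effect; nearly all actives have a fitted effect of over 70% in size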
Outline: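 Native S16 rat Schwann cells, 500-750 cells/well in DMEM with 10% FBS, dosed with compound after overnight culture and incubated 24h at 37 degree Celsius/5% CO2. Viability by CellTiter-Glo luminescence; % activity normalized to no-cell wells and DMSO-treated cells.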

[2] = S16 Schwann cell PMP22 intronic element beta-lactamase assay (AID 624044; calls by dose curve;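 further: 0% = DMSO and -100% = potassium clavulanate positive control; nearly all actives have a fitted effect of over 15% in size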)
Outline: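 Rat S16 Schwann cells with beta-Lac driven by a PMP22 intronic element, compound-treated 24 h at 37 °C. LiveBLAzer FRET B/G read: 460 nm normalized to potassium clavulanate vs DMSO; 535 nm FRET as viability; concentration-effect curves classified.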

7G8 = assay: qHTS profiling for inhibitors of Plasmodium falciparum proliferation (AID 504749); further: nearly all actives have a fitted effect of over 60% in size; further: potency means the concentration at half of the fitted maximal effect; conditions: P. falciparum in erythrocytes, SYBR Green DNA, 72 h; series mostly up to 12.8 µM
Outline: (§1)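 Parasite proliferation within erythrocytes, 72 h exposure. Endpoint: SYBR Green I fluorescence after overnight lysis at room temperature. Controls: 0.29 uM artemisinin, DMSO.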

CP203 = assay: as above; conditions: P. falciparum in erythrocytes, SYBR Green DNA, 72 h; series mostly up to 12.8 µM
Outline: as §1

CP215 = assay: as above; conditions: P. falciparum in erythrocytes, SYBR Green DNA, 72 h; series mostly up to 12.8 µM
Outline: as §1

CP260 = assay: as above; conditions: P. falciparum in erythrocytes, SYBR Green DNA, 72 h; series mostly up to 12.8 µM
Outline: as §1

CP335 = assay: as above; conditions: P. falciparum in erythrocytes, SYBR Green DNA, 72 h; series mostly up to 12.8 µM
Outline: as §1

DFO2036 = assay: as above; conditions: P. falciparum in erythrocytes, SYBR Green DNA, 72 h; series mostly up to 12.8 µM
Outline: as §1

GB4 = assay: as above; conditions: P. falciparum in erythrocytes, SYBR Green DNA, 72 h; series mostly up to 12.8 µM
Outline: as §1

ICS = assay: as above; conditions: P. falciparum in erythrocytes, SYBR Green DNA, 72 h; series mostly up to 12.8 µM
Outline: as §1

P94_40 = assay: as above; conditions: P. falciparum in erythrocytes, SYBR Green DNA, 72 h; series mostly up to 12.8 µM
Outline: as §1

PC26 = assay: as above; conditions: P. falciparum in erythrocytes, SYBR Green DNA, 72 h; series mostly up to 12.8 µM
Outline: as §1

TAB109 = assay: as above; conditions: P. falciparum in erythrocytes, SYBR Green DNA, 72 h; series mostly up to 12.8 µM
Outline: as §1

W2 = assay: as above; conditions: P. falciparum in erythrocytes, SYBR Green DNA, 72 h; series mostly up to 12.8 µM
Outline: as §1

[3] = target: Cytochrome P450 3A4 (Homo sapiens) (UniProt P08684); assay: qHTS Assay for Activators of Cytochrome P450 3A4 (AID 885); further: nearly all actives have a fitted effect of over 65% in size
Cytochrome P450 3A4 (Homo sapiens), sequence (P08684 whole entry, looked up): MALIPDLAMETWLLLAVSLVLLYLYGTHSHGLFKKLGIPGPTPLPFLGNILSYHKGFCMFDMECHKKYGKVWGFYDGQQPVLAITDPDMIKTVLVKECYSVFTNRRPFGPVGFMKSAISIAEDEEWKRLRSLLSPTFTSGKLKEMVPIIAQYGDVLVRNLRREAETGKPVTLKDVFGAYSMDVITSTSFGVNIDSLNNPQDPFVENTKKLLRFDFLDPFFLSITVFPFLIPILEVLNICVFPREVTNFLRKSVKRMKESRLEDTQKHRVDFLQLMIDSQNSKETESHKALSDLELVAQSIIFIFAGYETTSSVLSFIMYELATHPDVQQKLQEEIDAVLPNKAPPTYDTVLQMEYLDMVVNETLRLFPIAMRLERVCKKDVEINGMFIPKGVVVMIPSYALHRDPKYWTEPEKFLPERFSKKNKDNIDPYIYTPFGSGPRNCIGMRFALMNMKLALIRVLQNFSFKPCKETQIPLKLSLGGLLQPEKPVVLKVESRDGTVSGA
Outline: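 Signal was normalized against complete inhibition by 57 uM ketoconazole. The reaction used 20nM CYP3A4 with 25uM Luciferin-PPXE, 10-min compound preincubation and a 60-min NADPH-supported step at RT.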

[4] = target: Cytochrome P450 2D6 (Homo sapiens) (UniProt P10635); assay: qHTS Assay for Inhibitors and Substrates of Cytochrome P450 2D6 (AID 891); further: potency means the concentration at half of the fitted maximal effect; nearly all actives have a fitted effect of over 60% in size
Cytochrome P450 2D6 (Homo sapiens), sequence (P10635 whole entry, looked up): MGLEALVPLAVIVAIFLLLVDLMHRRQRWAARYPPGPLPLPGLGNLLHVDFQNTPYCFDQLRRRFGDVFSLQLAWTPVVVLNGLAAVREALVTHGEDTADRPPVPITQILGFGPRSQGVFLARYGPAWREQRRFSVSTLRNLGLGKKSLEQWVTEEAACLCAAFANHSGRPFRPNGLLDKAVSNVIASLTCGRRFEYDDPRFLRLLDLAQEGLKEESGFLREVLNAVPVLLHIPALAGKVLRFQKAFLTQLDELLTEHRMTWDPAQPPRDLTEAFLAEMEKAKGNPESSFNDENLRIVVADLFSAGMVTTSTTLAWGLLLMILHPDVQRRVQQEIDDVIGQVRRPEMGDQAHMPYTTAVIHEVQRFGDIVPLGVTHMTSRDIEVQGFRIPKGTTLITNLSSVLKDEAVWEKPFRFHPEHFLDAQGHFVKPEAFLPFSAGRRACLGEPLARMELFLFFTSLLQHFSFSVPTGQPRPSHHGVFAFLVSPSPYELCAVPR
Outline: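 Human CYP2D6 (5 nM) with 30 uM Luciferin-ME EGE (at Km) in 100 mM KPO4, compound preincubated 10 min, then NADPH regeneration system for 60 min at room temperature. Luciferin read by luminescence; normalized to 1.43 uM quinidine.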

[5] = Confirmation and Secondary Assay for Modulators of Hemoglobin Beta Chain Splicing at IVS2 654 locus (AID 910);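 further: per-well total GFP intensity by laser scanning cytometry after 2-day treatment; % of control where 0% means no effect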
Outline: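 HeLa cells stably carrying EGFP interrupted by mutant beta-globin IVS2-654 intron (CMV-driven) were treated with compound for 2 days at 37C; corrected splicing was scored as total peak GFP intensity per well (488 nm excitation, 500-520 nm emission).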

[6] = qHTS Assay for Identification of Small Molecule Agonists for Hypoxia Response Element Signaling Pathway (AID 914; active means well fitted activation curve with a large enough effect in the signal ratio, with a control signal flat, not every such curve was filed as active; the % refers to the signal ratio; further: % of control where 0% means no effect); conditions: ME-180 (cervical carcinoma) HRE-bla reporter, beta-lactamase ratio, CoCl2, 17 h; activation: hits give high values
Outline: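 HRE-bla ME-180 cells with beta-lactamase reporter under hypoxia response element, compounds with EC50 CoCl2 for 17 hours at 37 C. CCF4 substrate, 460nm/530nm emission ratio gave %Activity; AC50 from titration series.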

C[C@H](O)Cn1cnc2c1c(=O)n(C)c(=O)n2C
inactive: outcome [1] | Potency [2] | Potency (7G8) | Potency (CP203) | Potency (CP215) | Potency (CP260) | Potency (CP335) | Potency (DFO2036) | Potency (GB4) | Potency (ICS) | Potency (P94_40) | Potency (PC26) | Potency (TAB109) | Potency (W2)

CC[C@@H]1OC(=O)[C@H](C)[C@H](O[C@@H]2C[C@](C)(OC)[C@H](O)[C@H](C)O2)[C@H](C)[C@H](O[C@@H]2O[C@@H](C)C[C@@H](N(C)C)[C@@H]2O)[C@](C)(O)C[C@H](C)C(=O)[C@H](C)[C@H](O)[C@]1(C)O
inactive: Potency [3]

C[N+](C)(CCCOc1ccccc1)c1ccccc1
active: Potency [4] 0.0158 µM

CCOC(=O)O[C@@H](C)OC(=O)[C@@H]1N2C(=O)[C@@H](NC(=O)[C@@H](N)c3ccccc3)[C@H]2SC1(C)C
active: Potency (W2) 5.73 µM
inactive: outcome [1] | Potency [2] | Potency (7G8) | Potency (CP203) | Potency (CP215) | Potency (CP260) | Potency (CP335) | Potency (GB4) | Potency (ICS) | Potency (P94_40) | Potency (PC26) | Potency (TAB109)

C[C@H]1CC[C@]2(OC1)O[C@@H]1C[C@@H]3[C@@H]4CC[C@H]5C[C@@H](O)CC[C@]5(C)[C@@H]4CC(=O)[C@@]3(C)[C@H]1[C@@H]2C
inactive: outcome [1] | Potency (7G8) | Potency (CP203) | Potency (CP215) | Potency (CP260) | Potency (CP335) | Potency (DFO2036) | Potency (GB4) | Potency (ICS) | Potency (P94_40) | Potency (PC26) | Potency (TAB109) | Potency (W2)

Fc1ccc(Nc2nc(-c3cccnc3)nc3ccccc23)cc1
inactive: Potency [5]

C[C@@]12C=CC(=O)C=C1CC[C@H]1[C@H]3CC[C@](O)(C(=O)CO)[C@]3(C)CC(=O)[C@@H]12
inactive: activation [6] -13.5%

CCN[C@@H]1C[C@H](N)[C@H](O[C@H]2OC(CN)=CC[C@H]2N)[C@@H](O)[C@H]1O[C@H]1OC[C@@](C)(O)[C@@H](NC)[C@@H]1O
inactive: outcome [1] | Potency [2] | Potency (7G8) | Potency (CP203) | Potency (CP215) | Potency (CP260) | Potency (CP335) | Potency (DFO2036) | Potency (GB4) | Potency (ICS) | Potency (P94_40) | Potency (PC26) | Potency (TAB109) | Potency (W2)

CC(C)(C)NC(=O)[C@@H]1CC[C@@H]2[C@@H]3CC[C@@H]4NC(=O)C=C[C@@]4(C)[C@H]3CC[C@]21C
inactive: Potency [2] | Potency (CP203) | Potency (CP215) | Potency (CP260) | Potency (CP335) | Potency (DFO2036) | Potency (GB4) | Potency (ICS) | Potency (P94_40) | Potency (PC26) | Potency (TAB109) | Potency (W2)

C[C@@H]1C[C@H]2[C@@H]3C[C@H](F)C4=CC(=O)C=C[C@@]4(C)[C@]3(F)[C@H](O)C[C@]2(C)[C@@]1(O)C(=O)CO
inactive: outcome [1] | Potency [2] | Potency (7G8) | Potency (CP203) | Potency (CP215) | Potency (CP260) | Potency (CP335) | Potency (DFO2036) | Potency (GB4) | Potency (ICS) | Potency (P94_40) | Potency (PC26) | Potency (TAB109) | Potency (W2)
